The values that follow come from PubChem BioAssay (NCATS).

Each structure is given as a SMILES string. Records with an inconclusive call do not appear. Where a call stands in place of a potency, no number is given. A number with no mark means an inactive call. Active and inactive are the calls of the source. Calls follow the shape of the dose curve; as a rule, active = well fitted inhibition curve with a large enough effect; inconclusive = small, poorly fitted or top-dose-only effect; inactive = no such curve, though single readings can be large or run the other way.

This assay is described as follows: Primary qHTS for inhibitors of La Crosse Virus (LACV) - induced cell death in SH-SY5Y cells (AID 1508616). Also: top concentration of the series differs between compounds. As to conditions: SH-SY5Y LACV cytopathicity rescue, ATP luminescence, 6 d; series mostly up to 4.29 µM; activity change: at the top concentration. The text has this: Assay Provider: Karin Peterson Ph.D.
National Institute of Allergy and Infection Diseases, National Institute of Health
La Crosse Virus (LACV) is a California serogroup mosquito-borne arbovirus, family Peribunyaviridae, which is an endemic pathogen in North America and can induce a rare, life-threatening neurological disease in children. LACV was first isolated in the early 1960s, from a summer "rural encephalitis" case in La Crosse, Wisconsin, USA. Since then, LACV encephalitis cases have been found in more than twenty states, with most cases in the Mississippi and Ohio River basins. The life cycle of LACV is maintained between the vector, the eastern tree-hole mosquito Aedes triseriatus, and vertebrate hosts including eastern gray squirrels (Sciurus carolinensis) and chipmunks (Tamiasstriatus grinseus). […] Most LACV infections in humans are asymptomatic or induce mild clinical symptoms of fever, headache, lethargy and vomiting. However, in some cases LACV can cause severe neuroinvasive disease, including encephalitis, meningitis, and meningoencephalitis, requiring hospitalization. To date, there is neither a licensed vaccine nor a Food and Drug Administration (FDA) approved antiviral therapy available to prevent or treat LACV encephalitis. The primary treatment for viral encephalitis is palliative care due to the lack of therapeutics. In the current study, we conducted a screen of 4,096 FDA approved and bioactive small molecules against LACV, by screening for rescue of LACV-induced cell death in SH-SY5Y cells.
LACV-induced cytopathicity assay
SEQUENCE No. (1,2, 3, etc.); […] (e.g., Cells, Incubation, Reagent, etc.); VALUE and DESCRIPTION.
1. Reagent; 2 uL; Cell solution.
3. Compounds; 23nL; Compound library
4. Reagent; 12 uL; LACV virus
6. Reagent; 24 uL; ATPLite (PerkinElmer)
7. Time; 5 min; Room temperature
8. Detection; Luminescence; View
NOTES (numbers refer to sequence above)
1. Seed 6000 SH-SY5Y cells (ATCC CRL-2266) in 2 microL/well media (DMEM/F12 10% FBS, 1x L-Glutamine, 1x Pyruvate, 1x NEAA, 1x Pen/Strep) in 384-well assay plates (tissue culture treated, white, solid bottom).
2. Incubate at 37 degrees C with 5% CO2 for 24 hr.
3. Dispense 23 nL/well compounds in DMSO via pin transfer.
4. Dispense 12 microL/well of LACV (LACV/human/1978) in media at 0.01 MOI.
5. Incubate at for 6 days at 37C 5% CO2
6. Dispense 24 microL/well of ATPLite 1step Luminescence assay system (PerkinElmer).
7. Incubate for 5 min at room temperature.
8. Read luminescence signal (Viewlux plate reader, PerkinElmer). Data was normalized with DMSO control wells containing LACV as 0%, and DMSO control wells without virus as 100%.
On to `CN(C)CCOC(c1ccccc1)c1ccccc1`, for which the “activity change” value was -10.3% [at 9.63 µM]. On to `CN(C)C(=N)N=C(N)N`, for which the “activity change” value is -3.12%. In the case of `NC12CC3CC(CC(C3)C1)C2`, the Potency entry is “inactive”. Still for that read-out and setting: next, `O=c1c(-c2ccc(O)cc2)coc2cc(O)cc(O)c12`: “inactive”.

On to `CC#C[C@]1(O)CC[C@H]2[C@@H]3CCC4=CC(=O)CCC4=C3[C@@H](c3ccc(N(C)C)cc3)C[C@@]21C`, for which the Potency result was “inactive”. Still for that read-out and setting: next, `CC[N+](CC)(CC)CCOc1cccc(OCC[N+](CC)(CC)CC)c1OCC[N+](CC)(CC)CC`: “inactive”; `Clc1ccc2c(c1)C(N1CCNCC1)=Nc1ccccc1O2`: “inactive”; `COc1cc2nc(N(C)CCCNC(=O)C3CCCO3)nc(N)c2cc1OC` (stereo not given): “inactive”. `Cc1ccc(-c2cc(C(F)(F)F)nn2-c2ccc(S(N)(=O)=O)cc2)cc1`: the “activity change” value is 49.1%. As for `Cc1ccccc1N1C(=O)c2cc(S(N)(=O)=O)c(Cl)cc2NC1C` (stereo not given), the Potency result is “inactive”. On the same count and under the same terms, next, `CCOC(=O)Nc1ccc(NCc2ccc(F)cc2)nc1N`: “inactive”.

In the case of `CN1CCC(=C2c3ccccc3C=Cc3ccccc32)CC1`, the “activity change” value was 20.4%. Regarding `Cc1cnc(C(=O)NCCc2ccc(S(=O)(=O)NC(=O)NC3CCCCC3)cc2)cn1`, the Potency entry was “inactive”. Same read-out and setting: next, `C[C@@H]1CC(=O)NN=C1c1ccc(NN=C(C#N)C#N)cc1`: “inactive”; `COc1cc2c(c(OC)c1OC)-c1ccc(OC)c(=O)cc1[C@@H](NC(C)=O)CC2`: “inactive”. On the same count and under the same terms, as for `CC12CC3CC(C)(C1)CC(N)(C3)C2`, the entry is “inactive”; as for `NC(=O)NO`, “inactive”; as for `CC(C)(Oc1ccc(C2CC2(Cl)Cl)cc1)C(=O)O` (stereo not given), “inactive”. On to `CC(CCc1ccc(O)cc1)NCCc1ccc(O)c(O)c1` (stereo not given), for which the “activity change” value is -14%.

In the case of `CC(C)NCC(O)COc1ccc(CCOCC2CC2)cc1` (stereo not given), the Potency result is “inactive”. On the same count and under the same terms, as for `NCCS(=O)(=O)O`, the entry is “inactive”. Same read-out and setting: as for `Clc1ccc(C(c2ccccc2Cl)C(Cl)Cl)cc1` (stereo not given), the entry is “inactive”. The same measure, in the same setting: as for `CCOC(=O)C(C)(C)Oc1ccc(Cl)cc1`, the entry is “inactive”. `Nc1ccn([C@H]2CC[C@@H](CO)O2)c(=O)n1`: the Potency entry is “inactive”.

As to `CS(=O)(=O)CCNCc1ccc(-c2ccc3ncnc(Nc4ccc(OCc5cccc(F)c5)c(Cl)c4)c3c2)o1`, the “activity change” value was 58.6%. With `CCN1CCCC1CNC(=O)c1cc(S(=O)(=O)CC)c(N)cc1OC` (stereo not given), the Potency result is “inactive”. Same read-out and setting: as for `COc1ccccc1OCC(O)CN1CCN(CC(=O)Nc2c(C)cccc2C)CC1` (stereo not given), the entry is “inactive”. Consider `O=C(Nc1ccc([N+](=O)[O-])cc1Cl)c1cc(Cl)ccc1O`, for which the “activity change” value was -88.4% [at 1.78 µM]. `CNCCCC12CCC(c3ccccc31)c1ccccc12`: the Potency result is “inactive”. For the compound `OCCN1CCN(CCCN2c3ccccc3Sc3ccc(C(F)(F)F)cc32)CC1`, the “activity change” value is -17.5%. With `CN(C)CCCN1c2ccccc2CCc2ccc(Cl)cc21`, the Potency entry was “inactive”.

Regarding `COc1ccc2[nH]cc(CCNC(C)=O)c2c1`, the Potency entry is “inactive”. With `CN(CCOc1ccc(NS(C)(=O)=O)cc1)CCc1ccc(NS(C)(=O)=O)cc1`, the “activity change” value is 14.4%.

Regarding `CC1COc2c(N3CCN(C)CC3)c(F)cc3c(=O)c(C(=O)O)cn1c23` (stereo not given), the Potency entry is “inactive”. Same read-out and setting: next, `CC(C)C(=O)Nc1ccc([N+](=O)[O-])c(C(F)(F)F)c1`: “inactive”; `NS(=O)(=O)c1cc2c(cc1Cl)NCNS2(=O)=O`: “inactive”; `CC(C)Cc1ccc(C(C)C(=O)O)cc1` (stereo not given): “inactive”.

On to `CC(=O)OCC(CCn1cnc2cnc(N)nc21)COC(C)=O`, for which the “activity change” value is 14.1%. For `NCCc1cnc[nH]1`, the Potency result was “inactive”.

Regarding `CC[C@@]1(O)C(=O)OCc2c1cc1n(c2=O)Cc2cc3c(CN(C)C)c(O)ccc3nc2-1`, the “activity change” value is -93.4%.
